# Laboratory results reported in the supplement of paper PMC8728848.
# The full list was thinned out, with the strongest signals kept by preference.
# B1: Epa2 (Candida glabrata) (protein)
# chain: MGSSHHHHHHSSGLVPRGSHMASSKDPTSFPMGCSPQVLKTQPGLAVKLYSYGHPVPGCAYNTYQYPDFPRSGYKKERKLADITGVNGRIDIDLKPNDPCRVLSGNLPSNYNYQNTLTYTNFTMILYGYFQPKVTGYHTFNLEADDLLFMNLGAGNAFDCCRAESTLDNFGNYQSYSIWGTDKATADLTVFLVSGIYYPIRLFYVNRDNNAVLDFSFSTEFNKEIIHDFTSYFFSASDEEQCPGNI
# Legend:
# Experiment in all cases: glycan array binding signal (z-score within array); higher = stronger binding
# Conditions in all cases: glycan notation: IUPAC condensed, linker removed
# [1] = biological target: Fuc(a1-2)Gal(b1-3)[Fuc(a1-4)]GlcNAc
# Summary of the method: (§1)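 From the Consortium for Functional Glycomics database, 3228 arrays were curated, keeping only those whose protein sequence was available. Binding is given as a within-array Z-score averaged across arrays sharing a protein sequence and across linkers. Negative Z-scores can be read as non-binding.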
# [2] = biological target: Fuc(a1-2)Gal(b1-3)[Fuc(a1-4)]GlcNAc(b1-3)[Fuc(a1-3)[Gal(b1-4)]GlcNAc(b1-6)]Gal(b1-4)Glc
# Summary of the method: as §1
# [3] = biological target: Fuc(a1-2)Gal(b1-4)Fuc(a1-3)]GlcNAc(b1-2)Man(a1-3)[Fuc(a1-2)Gal(b1-4)[Fuc(a1-3)]GlcNAc(b1-2)Man(a1-6)]Man(b1-4)GlcNAc(b1-4)GlcNAc
# Summary of the method: as §1
# [4] = biological target: Fuc(a1-2)Gal(b1-4)GlcNAc
# Summary of the method: as §1
# [5] = biological target: Fuc(a1-2)Gal(b1-4)GlcNAc(b1-6)GalNAc
# Summary of the method: as §1
# [6] = biological target: Fuc(a1-2)Gal(b1-4)[Fuc(a1-3)]GlcNAc(b1-3)GalNAc
# Summary of the method: as §1
# [7] = biological target: Fuc(a1-2)Gal6S(b1-3)GlcNAc6S
# Summary of the method: as §1
# [8] = biological target: Fuc(a1-2)[Gal(a1-3)]Gal(b1-3)GlcNAc
# Summary of the method: as §1
# [9] = biological target: Fuc(a1-2)[Gal(a1-3)]Gal(b1-4)[Fuc(a1-3)]Glc
# Summary of the method: as §1
# [10] = biological target: Fuc(a1-2)[GalNAc(a1-3)]Gal(b1-3)GalNAc(b1-3)Gal(a1-4)Gal(b1-4)Glc
# Summary of the method: as §1
# [11] = biological target: Fuc(a1-2)[GalNAc(a1-3)]Gal(b1-4)GlcNAc(b1-2)Man(a1-3)[Fuc(a1-2)[GalNAc(a1-3)]Gal(b1-4)GlcNAc(b1-2)Man(a1-6)]Man(b1-4)GlcNAc(b1-4)[Fuc(a1-6)]GlcNAc
# Summary of the method: as §1
# [12] = biological target: Fuc(a1-2)[GalNAc(a1-3)]Gal(b1-4)GlcNAc(b1-3)Gal(b1-4)GlcNAc
# Summary of the method: as §1
# [13] = biological target: Fuc(a1-2)[GalNAc(a1-3)]Gal(b1-4)[Fuc(a1-3)]GlcNAc(b1-3)GalNAc
# Summary of the method: as §1
# [14] = biological target: Fuc(a1-3)[Gal(b1-4)]GlcNAc(b1-2)Man
# Summary of the method: as §1
# [15] = biological target: Fuc(a1-3)[Gal(b1-4)]GlcNAc(b1-3)GalNAc
# Summary of the method: as §1
# [16] = biological target: Fuc(a1-3)[Gal(b1-4)]GlcNAc(b1-6)GalNAc
# Summary of the method: as §1
# [17] = biological target: Gal(a1-3)Gal(b1-3)[Fuc(a1-4)]GlcNAc(b1-2)Man(a1-3)[Gal(a1-3)Gal(b1-3)[Fuc(a1-4)]GlcNAc(b1-2)Man(a1-6)]Man(b1-4)GlcNAc(b1-4)GlcNAc
# Summary of the method: as §1
# [18] = biological target: Gal(a1-4)GlcNAc
# Summary of the method: as §1
# [19] = biological target: Gal(b1-3)[Neu5Ac(a2-6)]GlcNAc(b1-4)Gal(b1-4)Glc
# Summary of the method: as §1
# [20] = biological target: Gal(b1-4)Glc6S
# Summary of the method: as §1
# [21] = biological target: Gal(b1-4)GlcNAc(b1-3)Gal(b1-3)GalNAc
# Summary of the method: as §1
# [22] = biological target: Gal(b1-4)GlcNAc(b1-3)Gal(b1-3)GlcNAc
# Summary of the method: as §1
# [23] = biological target: Gal(b1-4)GlcNAc(b1-3)Gal(b1-4)GlcNAc
# Summary of the method: as §1
# [24] = biological target: Gal(b1-4)GlcNAc(b1-3)GalNAc
# Summary of the method: as §1
# [25] = biological target: Gal(b1-4)GlcNAc(b1-3)[Fuc(a1-3)GlcNAc(b1-6)]Gal(b1-4)Glc
# Summary of the method: as §1
# [26] = biological target: Gal(b1-4)GlcNAc(b1-3)[GlcNAc(b1-6)]Gal(b1-4)GlcNAc
# Summary of the method: as §1
# [27] = biological target: Gal3S(b1-3)GlcNAc
# Summary of the method: as §1
# [28] = biological target: Gal3S(b1-3)[Fuc(a1-4)]GlcNAc
# Summary of the method: as §1
# [29] = biological target: Gal3S6S(b1-4)GlcNAc6S
# Summary of the method: as §1
# [30] = biological target: Gal4S(b1-4)GlcNAc
# Summary of the method: as §1
binder,measurement,setting,value
B1,glycan array binding signal (z-score),[1],0.672
same,glycan array binding signal (z-score),[2],0.365
same,glycan array binding signal (z-score),[3],0.533
same,glycan array binding signal (z-score),[4],-0.046
same,glycan array binding signal (z-score),[5],2.02
same,glycan array binding signal (z-score),[6],4.06
same,glycan array binding signal (z-score),[7],1.81
same,glycan array binding signal (z-score),[8],-0.553
same,glycan array binding signal (z-score),[9],-0.56
same,glycan array binding signal (z-score),[10],-0.252
same,glycan array binding signal (z-score),[11],-0.26
same,glycan array binding signal (z-score),[12],-0.172
same,glycan array binding signal (z-score),[13],4.26
same,glycan array binding signal (z-score),[14],-1.15
same,glycan array binding signal (z-score),[15],0.659
same,glycan array binding signal (z-score),[16],2.23
same,glycan array binding signal (z-score),[17],-0.479
same,glycan array binding signal (z-score),[18],2.5
same,glycan array binding signal (z-score),[19],0.015
same,glycan array binding signal (z-score),[20],-0.198
same,glycan array binding signal (z-score),[21],0.503
same,glycan array binding signal (z-score),[22],-0.725
same,glycan array binding signal (z-score),[23],-0.158
same,glycan array binding signal (z-score),[24],-0.071
same,glycan array binding signal (z-score),[25],0.111
same,glycan array binding signal (z-score),[26],-1.09
same,glycan array binding signal (z-score),[27],-0.16
same,glycan array binding signal (z-score),[28],0.641
same,glycan array binding signal (z-score),[29],2.14
same,glycan array binding signal (z-score),[30],-0.316
